In the supplement of paper PMC4709259:
Where a name gives a salt, the structure may show the parent alone. ± gives the standard deviation.

What was measured:
[1] = system: Jurkat; assay: mean cell size (FSC-A) relative to DMSO control (fraction of control); higher = larger cells; conditions: 48 h
Summary of the method: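 Jurkat cells at 600 cells/µl were incubated for 1 h and then treated for 48h with the Enzo Screen-Well FDA Approved Drug Library v2.0 at 25µM, with DMSO at 0.9% (v/v) final. Compounds that reduced counts below 20% of controls were retested in 10-fold dilutions down to 25nM. Cell count and mean cell size, taken as forward scatter area, were measured by flow cytometry relative to solvent-only controls. Each plate carried 6-12 controls, and values are means of 3 biological replicates.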

[2] = system: Jurkat; assay: cell count relative to DMSO control (fraction of control); higher = more cells (less growth inhibition); conditions: 48 h

| Structure (SMILES) | mean cell size [1] | cell count [2] |
| --- | --- | --- |
| CC(C)NCC(O)COc1cccc2[nH]ccc12 (stereo unspecified) [Pindolol] (concentration: 25 µM) | 0.976 ± 0.065 | 0.644 ± 0.16 |
| CC(C)(C)NC[C@H](O)COc1cccc2c1CCCC2=O [Levobunolol·HCl] (concentration: 25 µM) | 0.964 ± 0.056 | 1.11 ± 0.03 |
| CC(C)(S)[C@@H](N)C(=O)O [Penicillamine (D-Penicillamine)] (concentration: 25 µM) | 0.954 ± 0.042 | 0.796 ± 0.074 |
| COc1ccc(-c2ccc3cc(C(=O)O)ccc3c2)cc1C12CC3CC(CC(C3)C1)C2 [Adapalene] (concentration: 2.5 µM) | 1.1 ± 0.1 | 0.269 ± 0.081 |
| CCc1cc(C(N)=S)ccn1 [Ethionamide] (concentration: 25 µM) | 1.05 ± 0.03 | 1.05 ± 0.1 |
| CN(N=O)C(=O)N[C@@H]1[C@@H](O)[C@H](O)[C@@H](CO)O[C@@H]1O [Streptozocin] (concentration: 25 µM) | 0.939 ± 0.014 | 0.897 ± 0.034 |
| C[N+](C)(C)CC(=O)O [Betaine] (concentration: 25 µM) | 0.945 ± 0.047 | 0.449 ± 0.066 |
| C[N+](C)(C)C[C@H](O)CC(=O)[O-] [Levocarnitine] (concentration: 25 µM) | 0.938 ± 0.013 | 1.01 ± 0.099 |
| S=P(N1CC1)(N1CC1)N1CC1 [Thiotepa] (concentration: 2.5 µM) | 1.248 ± 0.012 | 0.583 ± 0.059 |
| C[N+]1(C)[C@@H]2CC[C@H]1C[C@@H](OC(=O)C(O)c1ccccc1)C2 (stereo partly specified) [Homatropine Methylbromide] (concentration: 25 µM) | 0.9418 ± 0.0067 | 0.565 ± 0.018 |
| C[n+]1ccccc1/C=N/O [Pralidoxime Chloride] (concentration: 25 µM) | 1.08 ± 0.037 | 0.959 ± 0.1 |
| COc1c(C)c2c(c(O)c1C/C=C(\C)CCC(=O)OCCN1CCOCC1)C(=O)OC2 [Mycophenolate Mofetil] (concentration: 25 µM) | 0.892 ± 0.0081 | 0.203 ± 0.039 |
| COC(=O)C1=C(C)NC(C)=C(C(=O)OCC(C)C)C1c1ccccc1[N+](=O)[O-] (stereo unspecified) [Nisoldipine] (concentration: 25 µM) | 1.09 ± 0.047 | 0.342 ± 0.015 |
| Clc1ccccc1C(c1ccccc1)(c1ccccc1)n1ccnc1 [Clotrimazole] (concentration: 25 µM) | 0.92 ± 0.04 | 0.591 ± 0.05 |
| CCN(CC)CCOC(=O)C1(C2CCCCC2)CCCCC1 [Dicyclomine·HCl] (concentration: 25 µM) | 0.9222 ± 0.0091 | 0.922 ± 0.054 |
| C[C@@H]1C/C=C/C=C/C=C/C=C/[C@H](O[C@@H]2O[C@H](C)[C@@H](O)[C@H](N)[C@@H]2O)C[C@@H]2O[C@](O)(C[C@@H](O)C[C@H]3O[C@@H]3/C=C/C(=O)O1)C[C@H](O)[C@H]2C(=O)O [Natamycin] (concentration: 25 µM) | 0.951 ± 0.015 | 1.01 ± 0.096 |
| CC1CNc2c(cccc2S(=O)(=O)N[C@@H](CCCNC(=N)N)C(=O)N2CC[C@@H](C)C[C@@H]2C(=O)O)C1 (stereo partly specified) [Argatroban] (concentration: 25 µM) | 0.938 ± 0.025 | 0.702 ± 0.023 |
| CCN(CCO)CCCC(C)Nc1ccnc2cc(Cl)ccc12 (stereo unspecified) [Hydroxychloroquine Sulfate] (concentration: 25 µM) | 0.948 ± 0.013 | 1.03 ± 0.11 |
| O=C(O)[C@H]1/C(=C/CO)O[C@@H]2CC(=O)N21 [Clavulanate Potassium] (concentration: 25 µM) | 0.994 ± 0.011 | 0.787 ± 0.095 |
| CC1=C(/C=C/C(C)=C/C=C/C(C)=C\C(=O)O)C(C)(C)CCC1 [Isotretinoin (13-Cis-Retinoic Acid)] (concentration: 25 µM) | 0.864 ± 0.03 | 1.02 ± 0.11 |
| CC(C)[C@H]1CC[C@H](C(=O)N[C@H](Cc2ccccc2)C(=O)O)CC1 [Nateglinide] (concentration: 25 µM) | 0.966 ± 0.063 | 0.883 ± 0.14 |
| CCCC(CCC)C(=O)O [Valproic Acid] (concentration: 25 µM) | 0.986 ± 0.028 | 0.728 ± 0.029 |
| CC1(C)O[C@@H]2C[C@H]3[C@@H]4C[C@H](F)C5=CC(=O)CC[C@]5(C)[C@H]4[C@@H](O)C[C@]3(C)[C@]2(C(=O)CO)O1 [Flurandrenolide] (concentration: 25 µM) | 0.916 ± 0.035 | 0.638 ± 0.12 |
| COC(=O)Nc1nc2cc(C(=O)c3ccccc3)ccc2[nH]1 [Mebendazole] (concentration: 250 nM) | 0.965 ± 0.029 | 0.686 ± 0.074 |
| Cc1c(O)cccc1C(=O)N[C@@H](CSc1ccccc1)[C@H](O)CN1C[C@H]2CCCC[C@H]2C[C@H]1C(=O)NC(C)(C)C [Nelfinavir Mesylate] (concentration: 2.5 µM) | 1.03 ± 0.015 | 0.779 ± 0.084 |
| O=C1NC(=O)C(c2ccccc2)(c2ccccc2)N1 [Phenytoin] (concentration: 25 µM) | 0.978 ± 0.042 | 0.74 ± 0.12 |
| CC1=C(C(=O)O)N2C(=O)[C@@H](NC(=O)[C@H](N)c3ccccc3)[C@H]2SC1 [Cephalexin Monohydrate] (concentration: 25 µM) | 0.9873 ± 0.0068 | 0.931 ± 0.068 |

| Structure (SMILES) | mean cell size [1] | cell count [2] |
| --- | --- | --- |
| Cn1c(=O)c2c(ncn2CC(O)CO)n(C)c1=O (stereo unspecified) [Dyphylline] (concentration: 25 µM) | 0.966 ± 0.022 | 0.81 ± 0.037 |
| NCCCC[C@H](N[C@@H](CCc1ccccc1)C(=O)O)C(=O)N1CCC[C@H]1C(=O)O [Lisinopril·2H2O] (concentration: 25 µM) | 0.955 ± 0.022 | 0.884 ± 0.075 |
| Cc1cc(C2CCCCC2)n(O)c(=O)c1 [Ciclopirox] (concentration: 2.5 µM) | 1.14 ± 0.032 | 0.395 ± 0.07 |
| Cc1onc(-c2ccccc2)c1C(=O)N[C@@H]1C(=O)N2[C@@H]1SC(C)(C)[C@@H]2C(=O)O [Oxacillin·Na] (concentration: 25 µM) | 0.9367 ± 0.005 | 0.975 ± 0.1 |
| COC(c1ccccc1)(c1ccccc1)[C@H](Oc1nc(C)cc(C)n1)C(=O)O [Ambrisentan] (concentration: 25 µM) | 0.975 ± 0.043 | 0.757 ± 0.088 |
| OC(CCN1CCCCC1)(c1ccccc1)C1CC2C=CC1C2 (stereo unspecified) [Biperiden·HCl] (concentration: 25 µM) | 0.951 ± 0.055 | 0.654 ± 0.12 |
| O=C1CN(/N=C/c2ccc([N+](=O)[O-])o2)C(=O)N1 [Nitrofurantoin] (concentration: 2.5 µM) | 0.955 ± 0.019 | 0.66 ± 0.029 |
| O=C(O)c1cc(N=Nc2ccc(O)c(C(=O)O)c2)ccc1O [Olsalazine·Na] (concentration: 25 µM) | 0.955 ± 0.036 | 0.611 ± 0.042 |
| CC(C)OC(=O)CCC/C=C\C[C@@H]1[C@@H](CC[C@@H](O)CCc2ccccc2)[C@H](O)C[C@@H]1O [Latanoprost] (concentration: 25 µM) | 0.981 ± 0.046 | 0.534 ± 0.18 |
| Clc1ccc(C(c2ccccc2Cl)C(Cl)Cl)cc1 (stereo unspecified) [Mitotane] (concentration: 25 µM) | 1 ± 0.02 | 0.866 ± 0.14 |
| Cn1ccnc1S [Methimazole] (concentration: 25 µM) | 0.951 ± 0.011 | 0.842 ± 0.092 |
| c1ccc2c(CC3=NCCN3)cccc2c1 [Naphazoline·HCl] (concentration: 25 µM) | 0.94 ± 0.024 | 0.864 ± 0.024 |
| Cc1c(-c2ccccc2)oc2c(C(=O)OCCN3CCCCC3)cccc2c1=O [Flavoxate·HCl] (concentration: 25 µM) | 1.01 ± 0.057 | 1.01 ± 0.062 |
| C[N+](C)(C)CCOC(N)=O [Carbachol (Carbamylcholine ) Chloride] (concentration: 25 µM) | 0.962 ± 0.019 | 1.13 ± 0.12 |
| OC(CNCC(O)C1CCc2cc(F)ccc2O1)C1CCc2cc(F)ccc2O1 (stereo unspecified) [Nebivolol·HCl] (concentration: 25 µM) | 1.15 ± 0.094 | 0.483 ± 0.11 |
| CN1[C@@H]2CC[C@H]1C[C@@H](OC(c1ccccc1)c1ccccc1)C2 [Benztropine Mesylate] (concentration: 25 µM) | 0.976 ± 0.054 | 0.666 ± 0.17 |
| NS(=O)(=O)c1cc2c(cc1C(F)(F)F)NC(Cc1ccccc1)NS2(=O)=O (stereo unspecified) [Bendroflumethiazide] (concentration: 25 µM) | 0.957 ± 0.041 | 0.902 ± 0.08 |
| O=C1CC2(CCCC2)CC(=O)N1CCCCN1CCN(c2ncccn2)CC1 [Buspirone·HCl] (concentration: 25 µM) | 0.9275 ± 0.0078 | 0.96 ± 0.097 |
| C[C@H]1C[C@@H]2[C@H]([C@@H](O)C[C@@]3(C)[C@H]2CC[C@]3(O)C(=O)CO)[C@@]2(C)C=CC(=O)C=C12 [Methylprednisolone] (concentration: 25 µM) | 0.908 ± 0.013 | 0.873 ± 0.025 |
| Nc1nc(/C(=C/CC(=O)O)C(=O)N[C@@H]2C(=O)N3C(C(=O)O)=CCS[C@H]23)cs1 [Ceftibuten] (concentration: 25 µM) | 0.925 ± 0.016 | 1.11 ± 0.031 |
| CC(C[N+](C)(C)C)OC(N)=O (stereo unspecified) [Bethanechol Chloride] (concentration: 25 µM) | 0.926 ± 0.034 | 0.393 ± 0.12 |
| COc1cc(CNC(=O)CCCC/C=C/C(C)C)ccc1O [Capsaicin] (concentration: 25 µM) | 0.903 ± 0.021 | 0.901 ± 0.08 |
| OC[C@H]1O[C@@H](n2cnc3c2N=CNC[C@H]3O)C[C@@H]1O [Pentostatin] (concentration: 25 µM) | 0.959 ± 0.029 | 1.14 ± 0.024 |
| COc1cccc2c1C(=O)c1c(O)c3c(c(O)c1C2=O)C[C@@](O)(C(=O)CO)C[C@@H]3O[C@H]1C[C@H](N)[C@H](O)[C@H](C)O1 [Doxorubicin·HCl] (concentration: 250 nM) | 1.47 ± 0.048 | 0.234 ± 0.035 |
| CC1(C)NC(=O)N(c2ccc([N+](=O)[O-])c(C(F)(F)F)c2)C1=O [Nilutamide] (concentration: 25 µM) | 0.954 ± 0.029 | 0.638 ± 0.066 |
| CN(C)c1ccc(O)c2c1C[C@H]1C[C@H]3[C@H](N(C)C)C(=O)C(C(N)=O)=C(O)[C@@]3(O)C(=O)C1=C2O [Minocycline] (concentration: 2.5 µM) | 0.969 ± 0.027 | 0.894 ± 0.04 |
